Test results from PubChem BioAssay (NCATS).
Results filed as inconclusive are left out. The source made the active and inactive calls. Calls follow the shape of the dose curve; as a rule, active = well fitted cell-killing curve with a large enough effect; inconclusive = small, poorly fitted or top-dose-only effect, or effect the other way; inactive = flat fitted curve, though single readings scatter.

Tests used:
Assay in all cases: Primary qHTS to identify gynecologic anti-cancer compounds using libraries of approved drugs and bioactive compounds (AID 1345084); also: nearly all actives have a fitted effect of over 55% in size
Settings in all cases: Gynecologic cancer cell panel viability, ATPlite luminescence, 48 h; series mostly up to 57.5 µM
PA-1 = test system: PA-1
How it was run: (§1)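 ATP-based viability (ATPlite), 1,000 cells/well, 16 h pre-incubation, 48 h compound at 37 C, 5% CO2, 15 min RT before read.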

SKOV3 = test system: SKOV3
How it was run: as §1

Tov-21-G = test system: Tov-21-G
How it was run: as §1

Tov112D = test system: Tov112D
How it was run: as §1
% is scaled to controls: 0 for no effect and ±100 for the full control effect.

COCC1OC(OC(C)(C)C2CCC3(C)C=C(C4CCC5C4(C)CC(O)C4OC(C(C)(C)OC6OC(CO)C(O)C(O)C6NC(C)=O)CCC45C)CCC3O2)C(NC(C)=O)C(O)C1O (configuration not stated)
inactive: activity change, negative = cytotoxicity (PA-1) -1.55% [at 11.6 µM] | activity change, negative = cytotoxicity (SKOV3) 9.88% [at 11.6 µM] | activity change, negative = cytotoxicity (Tov-21-G) 1.68% [at 11.6 µM] | activity change, negative = cytotoxicity (Tov112D) -1.97% [at 11.6 µM]

CC(C)c1cc(C(=O)N2CC[C@H](NC(=O)C3CC3)C2)n[nH]1
inactive: Potency (PA-1) | Potency (SKOV3) | Potency (Tov-21-G) | Potency (Tov112D)

O=C(O)COCCN1CCN([C@H](c2ccccc2)c2ccc(Cl)cc2)CC1
inactive: Potency (PA-1) | Potency (SKOV3) | Potency (Tov-21-G) | Potency (Tov112D)

O=C(O)C(O[C@@H]1O[C@H](CO[C@@H]2O[C@H](CO)[C@@H](O)[C@H](O)[C@H]2O)[C@@H](O)[C@H](O)[C@H]1O)c1ccccc1 (some centres not stated)
inactive: Potency (PA-1) | Potency (SKOV3) | Potency (Tov-21-G) | Potency (Tov112D)

CC(C)C(C(=O)N(C)C(C)C(N)=O)N(C)C(=O)C1CCCN1C(=O)/C=C/C=C/C(O)C(C)O (configuration not stated)
inactive: Potency (PA-1) | Potency (SKOV3) | Potency (Tov-21-G) | Potency (Tov112D)

CC1CC2OC3(OC2C(C)(C)O)C1C1(C)CCC24CC25CCC(O[C@@H]2OC[C@@H](O)[C@H](O)[C@H]2O)C(C)(C)C5CC=C4C1(C)C3O (some centres not stated)
inactive: Potency (PA-1) | Potency (SKOV3) | Potency (Tov-21-G) | Potency (Tov112D)

Cc1cc(C)c2c(N)c(C(=O)NCc3ccc(Cl)cc3)sc2n1
inactive: Potency (PA-1) | Potency (SKOV3) | Potency (Tov-21-G) | Potency (Tov112D)

CC12CCC(C(OC3OC(COC4OCC(O)(CO)C4O)C(O)C(O)C3O)C1)C(C)(C)O2 (configuration not stated)
inactive: Potency (PA-1) | Potency (SKOV3) | Potency (Tov-21-G) | Potency (Tov112D)
